± gives the standard deviation of the averaged measurements.
What was measured:
DLD1 [1] = experiment: cell viability (CellTiter-Glo) relative to plate median (fraction of plate median); higher = more viable cells; details: 5 µM; treatment time 24 h; reporter: 7TFP
Procedure, shortened: (§1)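 Values are well luminescence normalised to the plate median, from either a firefly luciferase or a CellTiterGlo readout on parallel plates. The cells, colorectal cancer lines stably transduced with lentiviral 7TFP or TCF4/Wnt firefly luciferase reporters, were treated with library compounds at a final 5 µM for 24 h. The mean of two independent replicates is listed.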

HCT116 = experiment: as above; details: 5 µM; treatment time 24 h; reporter: TCF4/Wnt
Procedure, shortened: as §1

SW480 [2] = experiment: as above; details: 5 µM; treatment time 24 h; reporter: 7TFP
Procedure, shortened: as §1

DLD1 [3] = experiment: TCF/Wnt firefly luciferase reporter signal relative to plate median (fraction of plate median); higher = higher Wnt reporter signal; details: 5 µM; treatment time 24 h; reporter: 7TFP
Procedure, shortened: as §1

SW480 [4] = experiment: as above; details: 5 µM; treatment time 24 h; reporter: 7TFP
Procedure, shortened: as §1

| SMILES | cell viability (DLD1 [1]) | cell viability (HCT116) | cell viability (SW480 [2]) | TCF/Wnt firefly luciferase reporter signal (DLD1 [3]) | TCF/Wnt firefly luciferase reporter signal (SW480 [4]) |
| --- | --- | --- | --- | --- | --- |
| CC(=O)C1CCC2C3CCC4C[C@H](O)CCC4(C)C3C[C@H](O)C12C (stereo partly drawn) [DIHYDROXY (3alpha,12alpha)PREGNAN-20-ONE] | 1.01 ± 0.042 | 1.12 ± 0.13 | 1.1 ± 0.064 | 0.9925 ± 0.0064 | 0.9855 ± 0.0021 |
| COc1cc([C@@H]2c3cc4c(cc3[C@H](OC(C)=O)[C@H]3COC(=O)[C@H]23)OCO4)cc(OC)c1OC | 0.91 ± 0.17 | 0.567 ± 0.042 | 1.205 ± 0.0071 | 0.759 ± 0.0078 | 0.702 ± 0.02 |
| CN1[C@H]2C[C@H](OC(=O)[C@H](CO)c3ccccc3)C[C@@H]1[C@@H](O)C2 | 0.934 ± 0.033 | 1 ± 0.039 | 0.957 ± 0.03 | 0.924 ± 0.025 | 0.94 ± 0.073 |
| CC1(C)C(=O)[C@@H]2O[C@@H]2[C@@]2(C)C1C[C@@H](O)[C@]1(C)C2CC[C@@]2(C)[C@H](c3ccoc3)OC(=O)C3OC321 (stereo partly drawn) [1,2alpha-EPOXYDEACETOXYDIHYDROGEDUNIN] | 1.01 ± 0.032 | 1.12 ± 0.099 | 1.01 ± 0.056 | 0.962 ± 0.013 | 0.957 ± 0.22 |
| O=C(O)CCCc1ccc(N(CCCl)CCCl)cc1 | 1.02 ± 0.035 | 0.958 ± 0.011 | 1.02 ± 0.067 | 0.974 ± 0.037 | 0.966 ± 0.0028 |
| COc1cc([C@@H]2c3cc4c(cc3[C@@H](O)[C@H]3COC(=O)[C@H]23)OCO4)cc(OC)c1O | 0.952 ± 0.082 | 0.613 ± 0.12 | 1.06 ± 0.021 | 0.785 ± 0.17 | 0.742 ± 0.084 |
| CC(C)(C)[C@]1(O)C[C@@H]2OC(=O)C[C@@]23C(=O)O[C@@H]2OC(=O)[C@H](O)[C@]213 | 0.922 ± 0.033 | 1.03 ± 0.05 | 1.01 ± 0.077 | 1.17 ± 0.042 | 1.07 ± 0.1 |
| O=C1C(Cl)=C(Cl)C(=O)C(Cl)=C1Cl | 0.967 ± 0.061 | 0.977 ± 0.033 | 0.991 ± 0.028 | 0.997 ± 0.16 | 1.02 ± 0.065 |
| CC[C@@]1(O)C[C@H](O[C@H]2C[C@H](N(C)C)[C@H](O[C@H]3C[C@@H]4O[C@H]5CC(=O)[C@H](C)O[C@H]5O[C@@H]4[C@H](C)O3)[C@H](C)O2)c2c(cc3c(c2O)C(=O)c2c(O)ccc(O)c2C3=O)[C@H]1C(=O)OC [Cinerubin-B] | 1.04 ± 0.12 | 0.993 ± 0.067 | 1.01 ± 0.028 | 0.991 ± 0.15 | 1.07 ± 0.028 |
| CC1=C2C(=CO[C@H](C)[C@H]2C)C(O)=C(C(=O)O)C1=O | 0.939 ± 0.076 | 1 ± 0.022 | 0.923 ± 0.027 | 0.861 ± 0.13 | 0.9055 ± 0.0035 |
| N[C@@H]1C[C@H]1c1ccccc1.N[C@H]1C[C@@H]1c1ccccc1 | 1.02 ± 0.059 | 0.959 ± 0.0042 | 0.956 ± 0.033 | 1.05 ± 0.17 | 0.892 ± 0.12 |
| COc1cc2c(cc1OC)[C@@]13CCN4CC5=CCO[C@H]6CC(=O)N2[C@H]1[C@H]6[C@H]5C[C@H]43 | 1.06 ± 0.05 | 1 ± 0.097 | 1.04 ± 0.035 | 0.876 ± 0.096 | 0.974 ± 0.031 |
| CCn1cc(C(=O)O)c(=O)c2cc3c(cc21)OCO3 | 0.96 ± 0.016 | 0.949 ± 0.031 | 0.847 ± 0.27 | 0.893 ± 0.058 | 1 ± 0.11 |
| C=CCc1ccc2c(c1)OCO2 | 0.985 ± 0.021 | 0.898 ± 0.13 | 1.06 ± 0.078 | 0.914 ± 0.16 | 0.952 ± 0.11 |
| CC1(C)C(=O)C=C[C@@]2(C)C1=C(O)C(=O)[C@]1(C)[C@@H]2CC[C@@]2(C)[C@H](c3ccoc3)C[C@H]3O[C@]321 | 0.925 ± 0.029 | 1.13 ± 0.057 | 0.91 ± 0.034 | 0.986 ± 0.062 | 1.02 ± 0.055 |
| CNC(Cc1c[nH]c2ccccc12)C(=O)O (stereo not given) | 1.06 ± 0.11 | 0.975 ± 0.0057 | 1 ± 0.011 | 1.03 ± 0.13 | 0.98 ± 0.13 |
| O=C1CCCN1CC#CCN1CCCC1 | 1.07 ± 0.092 | 1.11 ± 0.028 | 1.05 ± 0.042 | 1.01 ± 0.032 | 0.8175 ± 0.0035 |
| CC[C@H]1CN2CC[C@H]1C[C@@H]2[C@@H](O)c1ccnc2ccc(OC)cc12 | 0.997 ± 0.0042 | 1.07 ± 0.05 | 1.06 ± 0.064 | 1.08 ± 0.24 | 1.06 ± 0.071 |

| SMILES | cell viability (DLD1 [1]) | cell viability (HCT116) | cell viability (SW480 [2]) | TCF/Wnt firefly luciferase reporter signal (DLD1 [3]) | TCF/Wnt firefly luciferase reporter signal (SW480 [4]) |
| --- | --- | --- | --- | --- | --- |
| COP(=S)(OC)Oc1ccc(SC)c(C)c1 | 1 ± 0.014 | 1.07 ± 0.085 | 1.04 ± 0.042 | 1.07 ± 0.028 | 1.01 ± 0.1 |
| C=C[C@@H]1C2=CCOC(=O)C2=CO[C@H]1O[C@@H]1O[C@H](CO)[C@@H](O)[C@H](O)[C@H]1O | 0.971 ± 0.098 | 0.9495 ± 0.0078 | 1.03 | 0.923 ± 0.12 | 0.926 ± 0.034 |
| COc1cc2c(cc1OC)[C@@H]1C(=O)c3ccc4oc(C(C)C)cc4c3O[C@@H]1CO2 | 0.923 ± 0.052 | 0.875 ± 0.14 | 0.75 ± 0.021 | 0.974 ± 0.028 | 0.749 ± 0.052 |
| C[C@@H]1C(=O)O[C@H]2[C@H]1CC[C@@]1(C)C=CC(=O)[C@@]3(C)O[C@@]213 [EPOXY (4,5alpha)-4,5-DIHYDROSANTONIN] | 0.995 ± 0.064 | 1.17 ± 0.071 | 1 ± 0.023 | 0.966 ± 0.09 | 0.902 ± 0.042 |
| CCC(C)C(=O)O[C@@H]1C[C@@]2(C)[C@H](c3ccoc3)OC(=O)CC23OC2(C)O[C@]14[C@]1(C)[C@@H](CC(=O)OC)C5(C)CC1(O)[C@](O)(C5OC(=O)C1(C)OC1C)[C@@H](OC(C)=O)[C@]34O2 (stereo not given in full) | 0.972 ± 0.027 | 0.961 ± 0.11 | 1 ± 0.013 | 1.04 ± 0.014 | 0.928 ± 0.19 |
| COC1CC(OC2CCC3(C)C(CCC4C3CCC3(C)C(C5=CC(=O)OC5)CCC43O)C2)OC(C)C1OC1OC(COC2OC(CO)C(O)C(O)C2O)C(O)C(O)C1O (stereo not given) | 0.873 ± 0.11 | 0.969 ± 0.0099 | 0.964 ± 0.044 | 1.14 ± 0.042 | 1.03 ± 0.098 |
| COc1ccc([C@H]2Oc3c(I)c(OC)cc(OC)c3C[C@@H]2O)cc1OC | 0.912 ± 0.011 | 0.89 ± 0.0071 | 1 ± 0.042 | 0.959 ± 0.2 | 1.07 ± 0.23 |
| Cc1ccc(C[N+](C)(C)C)o1 | 1 ± 0.026 | 1.025 ± 0.0071 | 1.02 ± 0.014 | 0.864 ± 0.012 | 0.903 ± 0.027 |
| COc1ccc(C(=O)O[C@H]2CC[C@@]3(C)[C@@H]4CC[C@H]5[C@]6(O)C[C@H](O)[C@@]7(O)[C@@H](CN8C[C@@H](C)CC[C@H]8[C@@]7(C)O)[C@]6(O)C[C@@]53O[C@]24O)cc1OC | 0.98 ± 0.043 | 0.942 ± 0.083 | 1.02 ± 0.099 | 1.03 ± 0.14 | 1.05 ± 0.087 |
| NC(=O)CN1CCCC1=O | 1.02 ± 0.051 | 1.01 ± 0.092 | 0.955 ± 0.024 | 0.925 ± 0.023 | 1.15 ± 0.05 |
| C[C@@H]1CC[C@H]2[C@@H](C)C(=O)O[C@@H]3O[C@@]4(C)CC[C@@H]1[C@]32OO4 | 1.04 | 1.09 ± 0.14 | 1.145 ± 0.0071 | 1 ± 0.023 | 0.984 ± 0.066 |
| O=[N+]([O-])O[C@H]1CO[C@H]2[C@@H]1OC[C@H]2O[N+](=O)[O-] | 1 | 1.07 ± 0.014 | 1.05 ± 0.028 | 1.02 ± 0.11 | 1.11 |
| C1CCc2nnnn2CC1 | 0.931 ± 0.05 | 1.05 ± 0.035 | 0.925 ± 0.052 | 0.963 ± 0.017 | 1.11 ± 0.042 |
| COc1cc([C@@H]2c3cc4c(cc3[C@H](OC(C)=O)[C@H]3COC(=O)[C@@H]23)OCO4)cc(OC)c1OC | 0.903 ± 0.098 | 0.904 ± 0.027 | 1.02 ± 0.028 | 0.693 ± 0.014 | 0.867 ± 0.092 |
| CN1[C@@H]2CC[C@H]1C[C@@H](OC(=O)C(CO)c1ccccc1)C2 (stereo not given in full) | 0.911 ± 0.12 | 1.01 ± 0.033 | 0.994 ± 0.08 | 0.938 ± 0.21 | 0.938 ± 0.038 |
| O=c1[nH]c2ccccc2n1CCCN1CCC(n2c(=O)[nH]c3cc(Cl)ccc32)CC1 [Domperidone] | 0.898 ± 0.1 | 0.83 ± 0.042 | 0.94 ± 0.063 | 0.997 ± 0.09 | 0.814 ± 0.071 |
| Cc1nccc2c1[nH]c1cc(O)ccc12 | 0.984 ± 0.0099 | 0.978 ± 0.06 | 1.01 ± 0.018 | 1.01 ± 0.03 | 0.978 ± 0.046 |
| COC(C)(C)CCC[C@H](C)C/C=C/C(C)=C/C(=O)OC(C)C | 0.948 ± 0.1 | 1.02 ± 0.014 | 0.972 ± 0.083 | 0.968 ± 0.12 | 0.787 ± 0.08 |

Source: the supplement of paper PMC6522484
